{"source": "PubChem BioAssay (NCATS)", "note": "Results filed as inconclusive are left out. Entries that show only a call come without a potency. Active and inactive are the calls of the source. Calls follow the shape of the dose curve; as a rule, active = well fitted cell-killing curve with a large enough effect; inconclusive = small, poorly fitted or top-dose-only effect, or effect the other way; inactive = flat fitted curve, though single readings scatter."}
{"system": "HeLa", "test": "Primary qHTS to identify gynecologic anti-cancer compounds using libraries of approved drugs and bioactive compounds (AID 1345084); also: nearly all actives have a fitted effect of over 55% in size", "details": "Gynecologic cancer cell panel viability, ATPlite luminescence, 48 h; series mostly up to 57.5 µM", "summary_of_the_method": "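Cells, 1,000 per well, were allowed to settle for 16 h at 37 C before compound addition. Five concentrations were tested for 48 h, and viability was read by ATPlite luminescence after 15 min at room temperature.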"}
{"smiles": "COCCc1ccccn1", "Potency": "inactive"}
{"smiles": "OC1(c2ccccc2)CCNCC1", "Potency": "inactive"}
{"smiles": "O=C1NC(c2ccccc2)(c2ccccc2)C(=O)N1COP(=O)(O)O", "Potency": "inactive"}
{"smiles": "COC(=O)c1cc(Cl)ccc1OC", "Potency": "inactive"}
{"smiles": "COC(=O)CCCCC(CCSS/C(CCO)=C(\\C)N(C=O)Cc1cnc(C)nc1N)SC(C)=O", "note": "(centres undefined)", "Potency": "inactive"}
{"smiles": "COc1ccc2nc(SCc3ncc(C)c(OC)c3C)[nH]c2c1", "Potency": "inactive"}
{"smiles": "Cc1ccc(C(C)OC(=O)C2(C)CCC(C(=O)O)C2(C)C)cc1", "note": "(centres undefined)", "Potency": "inactive"}
{"smiles": "CN(C)CCN1CCN(c2cccc(Cl)c2)C1=O", "Potency": "inactive"}
{"smiles": "CCOC(=O)C(=O)CCCCCCl", "Potency": "inactive"}
{"smiles": "CCOC(=O)Oc1ccc(CCNC(=O)[C@H](CCSC)NC(C)=O)cc1OC(=O)OCC", "Potency": "inactive"}
{"smiles": "COC(=O)c1cc(Cl)c(NC(C)=O)cc1OC", "Potency": "inactive"}
{"smiles": "CCN1CCN(c2cc(-c3ccc(F)cc3)c3c(n2)CCCCCC3)CC1", "Potency": "inactive"}
{"smiles": "CCCc1ncc(C(=O)O)s1", "Potency": "inactive"}
{"smiles": "Cc1coc2ccccc2c1=O", "Potency": "inactive"}
{"smiles": "O=C1CC2(CCCC2)CC(=O)N1", "Potency": "inactive"}
{"smiles": "COC(=O)/C=C\\C(=O)OC", "Potency": "inactive"}
{"smiles": "C#CC(C)(CC)OC(=O)c1ccccc1C(=O)O", "note": "(centres undefined)", "Potency": "inactive"}
{"smiles": "O=C(O)Cn1c(=O)n(Cc2ccc(Br)cc2F)c(=O)c2ccc(Cl)cc21", "Potency": "inactive"}
{"smiles": "CN1CCN(N)CC1", "Potency": "inactive"}
{"smiles": "CC(CC(C#N)(c1ccccc1)C(C)C)N(C)C", "note": "(centres undefined)", "Potency": "inactive"}
{"smiles": "CCOC(=O)CN1CCCC1=O", "Potency": "inactive"}
{"smiles": "CC(C)(C)NCC(O)COc1ccccc1OCC1CCCO1", "note": "(centres undefined)", "Potency": "inactive"}
{"smiles": "CCN(CC)CC(=O)Oc1ccc(NC(C)=O)cc1", "Potency": "inactive"}
{"smiles": "COC(=O)/C=C(/C)N", "Potency": "inactive"}
